Source: PubChem (National Center for Advancing Translational Sciences (NCATS))
ERG-DNA inh – ERG Ets/DNA interaction inhibition. P11308. fluorescence polarization, His-ERG Ets domain / labelled DNA. AID 624246. Potency, µM (highest dose often 76.9 µM), hits mostly inhibitors. hit rate 0.028% among 370,000; active = well fitted inhibition curve with a large enough effect in the polarisation, with a control signal flat; inconclusive = small, poorly fitted or top-dose-only effect, or effect the other way, or a change in a side signal; inactive = no such curve, though single readings can be large or run the other way; the % refers to the polarisation;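 note: polarization taken with two DNA probes labelled with fluorescein and Texas red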
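His-tagged ERG Ets domain (1 uM in the protein solution; 300mM KCl, 50mM Tris-HCl, 1mM EDTA, 1mM DTT, pH 7.5) received compound, then a probe mix of 5 nM fluorescein-DNA and 100nM Texas-615-DNA. Fluorescence polarization was read for both dyes.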
Tb PFK inh – T. brucei PFK enzyme inhibition. O15648. T. brucei PFK, ADP-Glo luminescence. Potency, µM (titrated, usually from 57.5 µM), actives largely listed as inhibitors. hit rate 0.17% among 330,000. AID 485367; note: nearly all actives have a fitted effect of over 60% in size
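Luminescent ADP detection (ADP-Glo, two-step: ATP depletion then ADP-to-ATP conversion for luciferase) reported PFK activity after 45 min room-temperature reaction of 1.25 nM enzyme with 0.5 mM F6P and 0.1 mM ATP at pH 8.0.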
PGK inhibitor – blocks T. brucei phosphoglycerate kinase | PGK/GAPDH coupled, Kinase-Glo luminescence, 60 min | hit rate 0.043% among 380,000 | AID 602233 | P07378 | Potency, µM (top dose mostly 57.5 µM), usual class: inhibitors; note: nearly all actives have a fitted effect of over 60% in size
Target sequence (P07378 whole entry, looked up): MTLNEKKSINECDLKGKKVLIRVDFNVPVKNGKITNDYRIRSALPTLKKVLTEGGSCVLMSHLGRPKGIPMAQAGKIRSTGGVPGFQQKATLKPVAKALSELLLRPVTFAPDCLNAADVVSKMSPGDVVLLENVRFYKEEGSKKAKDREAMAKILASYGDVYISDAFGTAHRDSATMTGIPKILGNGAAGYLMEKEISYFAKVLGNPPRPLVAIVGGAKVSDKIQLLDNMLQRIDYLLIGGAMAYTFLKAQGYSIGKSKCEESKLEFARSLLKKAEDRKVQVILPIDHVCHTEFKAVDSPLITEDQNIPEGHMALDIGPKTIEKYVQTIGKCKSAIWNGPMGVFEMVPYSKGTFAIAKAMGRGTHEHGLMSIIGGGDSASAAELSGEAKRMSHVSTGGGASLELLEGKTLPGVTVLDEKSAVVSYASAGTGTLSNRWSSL
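Luminescent ATP detection (Kinase-Glo Plus) follows a 60-minute room-temperature incubation, with wells lacking PGK as controls. Buffer: 100 mM TEA (pH 7.6), 5 mM MgCl2, 0.01% Tween-20. Coupling enzyme GAPDH (100 nM final) supplies unstable 1,3-BPG in-well.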
Pin1 inhibitor – human Pin1 inhibition. hit rate 0.009% among 390,000. Potency, µM (top dose mostly 115 µM), most hits filed as inhibitors. Pin1 FP peptide displacement, HiFluor488, 10 min. Q13526; active = well fitted inhibition curve with a large enough effect in the polarisation, with a control signal flat, not every such curve was filed as active; inconclusive = small, poorly fitted or top-dose-only effect, or effect the other way, or a change in a side signal; inactive = no such curve, though single readings can be large or run the other way; the % refers to the polarisation
Target sequence (Q13526 whole entry, looked up): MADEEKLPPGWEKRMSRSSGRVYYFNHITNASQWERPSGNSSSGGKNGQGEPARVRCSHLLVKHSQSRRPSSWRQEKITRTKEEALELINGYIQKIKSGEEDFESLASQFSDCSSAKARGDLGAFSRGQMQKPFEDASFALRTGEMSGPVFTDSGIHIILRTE
BCR signal inh – inhibitors of chronic active B-cell receptor signaling | ABC-DLBCL IkBa-CBG/CBR reporter, luminescence ratio, 4 h | hit rate 0.05% among 340,000 | Potency, µM (series often up to 46.1 µM), actives largely listed as inhibitors; active = well fitted inhibition curve with a large enough effect in the signal ratio, with a control signal flat, not every such curve was filed as active; inconclusive = small, poorly fitted or top-dose-only effect, or effect the other way, or a change in a side signal; the % refers to the signal ratio
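Doxycycline induced both beetle luciferases in TMD8 lymphoma cells; IKK-driven degradation limits the IkappaBalpha-fused green signal, while red luminescence normalises for cell number and nonspecific effects. Compounds tested up to 46 uM, 4 hrs.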
Large screens that a line does not name were inactive. In the library only some 0.25% were active in any assay of this set; here they are far more common. Unless noted, calls come from the whole dose curve; as a rule, active = well fitted curve in the direction sought with a large enough effect; inconclusive = small, poorly fitted or top-dose-only effect, or another doubt; inactive = no such curve, though single readings can be large; an effect the other way counts as inactive or inconclusive.

Cc1ccc(NC(=O)CN2C(=O)S/C(=C/c3ccc(-c4cccc(C(=O)O)c4)o3)C2=O)cc1	Tb PFK inh inconclusive, PGK inhibitor 10µM, Pin1 inhibitor inconclusive, BCR signal inh inconclusive
N[C@@H](C(=O)N[C@@H]1C(=O)N2C(C(=O)O)=C(Cl)CS[C@H]12)c1ccccc1	none (no result: Pin1 inhibitor)
COc1ccc(OC)c(/C=C/c2ccc3cccc(O)c3n2)c1	BCR signal inh 11.2µM (no result: ERG-DNA inh, PGK inhibitor, Pin1 inhibitor)
CCCCCCCC(=O)OCC(O)CO (stereo unspecified)	none
C[C@@H]1C[C@H]2[C@@H]3CCC4=CC(=O)C=C[C@]4(C)[C@@]3(F)C(O)C[C@]2(C)[C@@]1(O)C(=O)CO (stereo partly specified)	none (no result: ERG-DNA inh, Tb PFK inh, PGK inhibitor, BCR signal inh)
Cc1cc2c(cc(C(=O)OCC(=O)NCc3cccs3)n2C(C)C)o1	BCR signal inh 8.2µM (no result: ERG-DNA inh)
CC(=O)c1ccc(C2CC34CNS(=O)(=O)C3CC2O4)cc1 (stereo unspecified)	none (no result: ERG-DNA inh, Tb PFK inh, PGK inhibitor, BCR signal inh)
COc1ccc(C2Nc3ccc(NC(C)=O)cc3C(=O)N2Cc2cccc(Cl)c2)cc1COc1ccc(NC(C)=O)cc1 (stereo unspecified)	none (no result: ERG-DNA inh, Tb PFK inh, PGK inhibitor, BCR signal inh)
COC(=O)c1ccc(=O)c2nc3/c(=C/O)c(O)cc(=O)c3[nH]c12	Pin1 inhibitor 7.08µM, BCR signal inh inconclusive
O=C(CCS(=O)(=O)c1ccc(Br)cc1)NCCc1ccccc1	PGK inhibitor inconclusive
COc1cc(OC)cc(C(=O)N/N=C/c2ccc(OC)c(COc3ccc(F)cc3)c2)c1	BCR signal inh 10µM
NC(=O)c1cc[n+](CC2=C(C(=O)O)N3C(=O)[C@@H](NC(=O)C(c4ccccc4)S(=O)(=O)[O-])[C@H]3SC2)cc1 (stereo partly specified)	PGK inhibitor 1.12µM, Pin1 inhibitor inconclusive
Cc1c(NC(=O)/C(C#N)=C/c2c(Oc3ccccc3)nc3ccccn3c2=O)c(=O)n(-c2ccccc2)n1C	BCR signal inh 18.4µM
COc1cc(Br)c(/C=C/c2ccc3cccc(O)c3n2)cc1OC	BCR signal inh inconclusive (no result: PGK inhibitor)
COc1ccc(-c2nc(-c3ccccn3)no2)cc1	Tb PFK inh inconclusive, PGK inhibitor 15.8µM, BCR signal inh inconclusive
Cc1ccc(NS(=O)(=O)c2ccc3c(ccn3C)c2)cc1C	none (no result: ERG-DNA inh, Tb PFK inh, PGK inhibitor, BCR signal inh)
Oc1ccc2c(c1)OCC1(O)Cc3cc(O)c(O)cc3C21 (stereo unspecified)	ERG-DNA inh 12.6µM, Pin1 inhibitor inconclusive (no result: Tb PFK inh, BCR signal inh)
COc1ccccc1NC(=O)Cc1noc(CSc2cccc[n+]2[O-])n1	BCR signal inh 23.1µM
Cc1cccc(-c2ccc3ncnc(N(C)Cc4ccco4)c3c2)c1	BCR signal inh inconclusive (no result: ERG-DNA inh, PGK inhibitor, Pin1 inhibitor)
NS(=O)(=O)c1ccc(CCNC(=O)CCS(=O)(=O)c2ccc(Br)cc2)cc1	Tb PFK inh 15.1µM (no result: PGK inhibitor)
CCCCC(CC)COC(=O)CCCCC(=O)OCC(CC)CCCC (stereo unspecified)	ERG-DNA inh 28.2µM
CC1CC=CC2C1C(=O)N(Cc1ccccc1)C2c1ccc(C(F)(F)F)cc1 (stereo unspecified)	none (no result: ERG-DNA inh, Tb PFK inh, PGK inhibitor, BCR signal inh)
CC(C)(C)C(=O)Nc1ccc(C(=O)Nc2cccc(Oc3ccc(C(=O)O)c(C(=O)O)c3)c2)cc1	Tb PFK inh 21.3µM, Pin1 inhibitor inconclusive
Cc1ccc(C)c(-n2c3nc(=O)[nH]c(=O)c-3cc3cc([N+](=O)[O-])ccc32)c1	Tb PFK inh inconclusive, Pin1 inhibitor inconclusive, BCR signal inh inconclusive
Oc1ccc(-c2nc3cnccn3c2Nc2ccc3c(c2)OCCO3)cc1	Pin1 inhibitor inconclusive, BCR signal inh 17.8µM
COC(=O)c1ccc(N)cc1O	none
COc1cccc(C2c3c(ncn(Cc4cccs4)c3=N)Oc3ccc4ccccc4c32)c1 (stereo unspecified)	none (no result: ERG-DNA inh, Tb PFK inh, PGK inhibitor, BCR signal inh)
Cc1cc(C)cc(C(=O)OCC(=O)NCc2cccs2)c1	none
O=C1c2ccccc2C(=O)N1c1ncccc1O	none (no result: ERG-DNA inh, Tb PFK inh, PGK inhibitor, BCR signal inh)
O=S(=O)(c1cccc(Cl)c1)N1CCN(c2nc(-c3cccs3)nc3ccccc23)CC1	none (no result: ERG-DNA inh, Tb PFK inh, PGK inhibitor, BCR signal inh)
CCOc1ccccc1Oc1nc(C)nc2c1oc1ccccc12	BCR signal inh 12.6µM (no result: Tb PFK inh)
O=S(=O)(Nc1cc(Sc2ncn[nH]2)c(O)c2ccccc12)c1ccccc1	Tb PFK inh inconclusive, Pin1 inhibitor 44.7µM, BCR signal inh inconclusive
CN(Cc1ccco1)c1ncnc2ccc(-c3ccc4c(ccn4C)c3)cc12	BCR signal inh 6.51µM (no result: ERG-DNA inh)
